Source: PubChem BioAssay (National Center for Advancing Translational Sciences (NCATS))
Sfp PPTase inh – qHTS Assay for Inhibitors of Bacillus subtilis Sfp phosphopantetheinyl transferase (PPTase) | 310,000 tested, 3.5% active | AID 1490, 2009 | Potency, µM, inactives show largest response in the series, negative = inhibition, most hits filed as inhibitors | 4'-phosphopantetheinyl transferase ffp (Bacillus subtilis), Q9F4F7 | Biochemical Sfp PPTase activity, qHTS;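 also: the enzyme is Sfp with the accession as filed and its product quenches rhodamine fluorescence; potency is read from the fitted curve at half-maximal effect; 0% = enzyme reaction without inhibitor and -100% = no enzyme wells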
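Step 1, compound plus 15 nM Sfp-PPTase, 15 min, room temperature. Step 2, add rhodamine-CoA (5 uM) and BHQ-2-YbbR (12.5 uM). Step 3, read 525/598 nm fluorescence at 0 and 30 min.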
KDM4E inh – qHTS Assay for Inhibitors of Human Jumonji Domain Containing 2E (JMJD2E); Potency, µM (top dose mostly 57.1 µM), for the others: top-dose activity change, negative = inhibition, usual class: inhibitors; JMJD2E catalytic domain, FDH-coupled NADH fluorescence (FDH is formaldehyde dehydrogenase); AID 2147, 2009; 230,000 tested, 1.6% active; active = well fitted inhibition curve with a large enough effect, not every such curve was filed as active; inconclusive = small, poorly fitted or top-dose-only effect, or another doubt; inactive = no such curve, though single readings can be large or run the other way;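 also: potency is read from the fitted curve at half-maximal effect; 0% = wells with enzyme and -100% = buffer wells without enzyme; nearly all actives have a fitted effect of over 50% in size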
G9a inh – qHTS Assay for Inhibitors of Histone Lysine Methyltransferase G9a. Histone-lysine N-methyltransferase EHMT2 (Homo sapiens), Q96KQ7. G9a H3K9 monomethylation, AlphaScreen, 2 h. Potency, µM (highest dose often 102 µM), for inactives: at the top dose activity, negative = inhibition, most hits filed as inhibitors. 350,000 tested, 8.8% active. AID 504332, 2011; also: potency is read from the fitted curve at half-maximal effect; % is scaled to controls: 0 for no effect and ±100 for the full control effect; nearly all actives have a fitted effect of over 75% in size
Target sequence (Q96KQ7 913-1193 limits assumed): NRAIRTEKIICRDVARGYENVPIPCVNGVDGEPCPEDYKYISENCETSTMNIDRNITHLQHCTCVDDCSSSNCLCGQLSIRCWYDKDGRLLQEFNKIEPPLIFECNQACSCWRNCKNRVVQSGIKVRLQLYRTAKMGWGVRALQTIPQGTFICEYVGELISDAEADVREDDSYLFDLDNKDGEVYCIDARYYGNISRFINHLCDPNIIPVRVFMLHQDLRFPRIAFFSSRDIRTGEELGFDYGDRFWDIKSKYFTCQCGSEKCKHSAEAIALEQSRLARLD
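Using a bead-based AlphaScreen, monomethylated H3K9 product from 2 h room-temperature reactions (G9a 20 nM, peptide 500 nM, SAM 20 uM) was detected with 0.5 ug/mL rabbit anti-H3K9me1 antibody.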
Lamin A splicing – qHTS Assay for Modulators of Lamin A Splicing; HeLa LMNA splicing GFP/RFP minigene ratio, 48 h; Potency, µM (top dose mostly 46.1 µM), inactives show at the top dose ratio change, negative = inhibition, usual class: inhibitors; AID 1487, 2009; 200,000 tested, 0.01% active; active = well fitted inhibition curve with a large enough effect in the signal ratio, with a control signal flat, not every such curve was filed as active; inconclusive = small, poorly fitted or top-dose-only effect, or effect the other way, or a change in a side signal; the % refers to the signal ratio; also: potency is read from the fitted curve at half-maximal effect; % is scaled to controls: 0 for no effect and ±100 for the full control effect
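S3 HeLa cells stably expressing lamin A-EGFP splicing minigene plus DsRed2, 600 cells/well, 48 h compound exposure at 37C. Laser-scanning cytometry; analysed as GFP (500-530 nm)/RFP (575-640 nm) total intensity ratio; 0.5% DMSO vehicle.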
ALDH1A1 block – qHTS Assay for Inhibitors of Aldehyde Dehydrogenase 1 (ALDH1A1). Potency, µM (titrated, usually from 75.3 µM), without a hit: top-dose activity, negative = inhibition, actives largely listed as inhibitors. 220,000 tested, 7.3% active. Purified ALDH1A1, NADH fluorescence, propionaldehyde substrate. Aldehyde dehydrogenase 1A1 (Homo sapiens), P00352. AID 1030, 2008; active = well fitted inhibition curve with a large enough effect, not every such curve was filed as active; inconclusive = small, poorly fitted or top-dose-only effect, or another doubt; inactive = no such curve, though single readings can be large or run the other way;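 also: potency is read from the fitted curve at half-maximal effect; plate controls were no enzyme wells and a reference inhibitor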
miR-21 reporter – qHTS Assay for Modulators of miRNAs and/orActivators of miR-21 | HeLa miR-21 FLuc reporter, luciferase, 48 h | 340,000 tested, under 10 active | Potency, µM (doses to about 38.3 µM), inactives show at the top dose activity change, positive = activation, most hits filed as activators;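 also: % of control where 0% means no effect; miR-21 action dims this reporter so a rising signal means less miR-21 action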
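Luminescence from a firefly luciferase reporter carrying a miR-21 binding site downstream, stably expressed under a CMV promoter in HeLa cells that make miR-21 endogenously, reports miRNA modulation after 48 h compound exposure up to approximately 40uM final.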
* = called active by the depositor; [ ] = another dose, or the depositor's remark. The list is not random: actives were taken first. Their share in the collection is about 13%. Unless noted, calls follow the shape of the dose curve; as a rule, active = well fitted curve in the direction sought with a large enough effect; inconclusive = small, poorly fitted or top-dose-only effect, or another doubt; inactive = no such curve, though single readings can be large; an effect the other way counts as inactive or inconclusive.

Screening O=C(C1CCC1)N1CCN(c2cccc(C(F)(F)F)c2)CC1 returned Sfp PPTase inh 3.4%, G9a inh 4.4% and miR-21 reporter 7.4%.
For CSc1ccc2c(c1)N(CC[C@H]1CCCCN1C)c1ccccc1S2 the results were Sfp PPTase inh 1.5%, KDM4E inh -5.0%[25.5 µM], G9a inh 11.2µM*, Lamin A splicing inconclusive and ALDH1A1 block 6.2%[20.9 µM].
`CC(=NCC(=O)O)c1ccccc1` gave ALDH1A1 block 5.4%[13.5 µM].
`O=C(Nc1nnc(SCC(=O)N2CCCCC2)s1)c1cccs1` gave Sfp PPTase inh -15.2%, KDM4E inh -0.5%, G9a inh 8.91µM*, Lamin A splicing -4.0%, ALDH1A1 block inconclusive and miR-21 reporter -15.6%.
`Cc1nnc(SCC(=O)Nc2nnc(-c3ccccc3)o2)s1` gave G9a inh 12.6µM*.
`Cc1ccc(S(=O)(=O)Nc2ccc(O)c3ccccc23)c(C)c1` gave Sfp PPTase inh 56.2µM*, G9a inh 22.4µM* and miR-21 reporter 10.9%.
CSc1ccc(/C=N/Nc2nc(C)cc(C)n2)cc1 was read as Sfp PPTase inh 9.5%, KDM4E inh -7.2%, G9a inh 13.4%, Lamin A splicing -8.5%[46 µM], ALDH1A1 block 4.9% and miR-21 reporter -24.7%.
Screening C[C@@H]1CC[C@H]2[C@H](C)[C@H]3CC[C@H]4C5[C@@H](O)CC6=CC(=O)CC[C@]6(C)[C@H]5C[C@H]4C3C(=O)N2C1 (stereo partly specified) returned Sfp PPTase inh 4.4%, KDM4E inh 16.2% and ALDH1A1 block 17.4%.
COc1ccc(NC(=O)c2ccc(-c3ccc([N+](=O)[O-])cc3)o2)cc1OC was read as Sfp PPTase inh 0.8%, KDM4E inh 6.3%, G9a inh 79.4µM*, Lamin A splicing inconclusive, ALDH1A1 block -9.6% and miR-21 reporter 6.6%.
Screening COc1ccc(C2/C(=C(/O)c3ccc(C)cc3)C(=O)C(=O)N2CCCN2CCOCC2)cc1 (stereo unspecified) returned Sfp PPTase inh inconclusive, G9a inh 4.4%[0.501 µM] and miR-21 reporter -4.5%.
Screening Clc1ccccc1CN1CCN(/N=C/c2ccncc2)CC1 returned Sfp PPTase inh 1.4%, KDM4E inh -7.8%, G9a inh 44.7µM*, ALDH1A1 block inconclusive and miR-21 reporter 14.3%.
For Cc1cccc(N(C(=O)CNC(=O)c2cccs2)C(C(=O)NC2CCCC2)c2ccncc2)c1 (stereo unspecified) the results were Sfp PPTase inh 18.1%, G9a inh 14.0% and miR-21 reporter 0.0%.
CCN(CC)c1ccc(SS(=O)(=O)O)cc1 was read as Sfp PPTase inh 44.7µM*, KDM4E inh -16.1%, G9a inh 5.01µM*, Lamin A splicing 12.4%, ALDH1A1 block 12.6µM* and miR-21 reporter 17.3%.
`O=C(C1CC(c2ccc(F)cc2)=NO1)N1CCc2ccccc2C1` (stereo unspecified) gave Sfp PPTase inh 1.6%, KDM4E inh 0.2%, G9a inh 14.0%, Lamin A splicing -1.8%, ALDH1A1 block -9.7% and miR-21 reporter -31.1%.
For COc1ccc(C(=O)NCc2nc(-c3cccc(C)c3)no2)cc1OC the results were G9a inh -30.3%[59 µM] and miR-21 reporter -0.3%.
Screening COc1ccc(NC(=O)Nc2cccs2)cc1Cl returned Sfp PPTase inh 44.7µM*, KDM4E inh inconclusive, G9a inh inconclusive, ALDH1A1 block -12.3% and miR-21 reporter -40.4%.
For CCCn1nnnc1NCc1ccccc1OCC the results were Sfp PPTase inh 6.0%, G9a inh 35.5µM* and miR-21 reporter -0.8%.
